Measurements as given in the supplement of paper PMC4166925.
± gives the standard deviation of the averaged measurements. Over roughly 33,000 sequences, “E-score (dimensionless, -0.5 to 0.5)” has its median near -0.049; the highest 2% begin near 0.37. The entries come from a sample that favours the highest values as a whole.

system: T1, PmTbr T-box DNA-binding domain (GST fusion); test: PBM E-score of 8-mer (E-score (dimensionless, -0.5 to 0.5)); Tbr is Tbrain of the sea star Patiria miniata (Pm) or the sea urchin Strongylocentrotus purpuratus (Sp); higher = stronger binding preference; details: the construct has about 5 more residues each side
T1 sequence: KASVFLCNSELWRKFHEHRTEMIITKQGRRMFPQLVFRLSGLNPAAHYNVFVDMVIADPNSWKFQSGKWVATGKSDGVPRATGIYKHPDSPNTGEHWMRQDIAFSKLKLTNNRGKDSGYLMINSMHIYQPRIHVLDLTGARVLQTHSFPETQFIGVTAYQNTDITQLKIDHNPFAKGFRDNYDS
How it was run: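 Universal Agilent oligonucleotide arrays, made double-stranded by primer extension, were incubated with 200 nM GST-fused Tbr T-box DNA-binding domain in PBS (pH 7.5). The protein was expressed in BL21 E. coli at 20 °C and purified by glutathione affinity chromatography. After scanning and quantification, the Universal PBM Analysis Suite assigned an enrichment E-score to each ungapped 8-mer, averaged over duplicate arrays.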

Sequence	PBM E-score of 8-mer
AAGTCATA	-0.0653 ± 0.022
CTAGCCAG	-0.185 ± 0.027
GGGTGTAC	-0.0259 ± 0.052
AGCGACAC	0.317 ± 0.054
CAATATCG	0.06478 ± 0.00031
CTAGTAGA	-0.0181 ± 0.012
AGGTGCTG	0.414 ± 0.019
GATGGTCA	-0.26 ± 0.0048
AGTGCTAT	0.27 ± 0.0047
AGCACCAC	0.115 ± 0.054
AGGGGGAA	-0.14 ± 0.053
CACCTATA	0.377 ± 0.018
ACACCTTA	0.4762 ± 0.00075
TAACACAA	0.313 ± 0.0094
CACACCAC	0.406 ± 0.012
GTGATAGA	0.297 ± 0.042
TACCTGCA	-0.174 ± 0.0055
CATTAAGG	-0.136 ± 0.13
AGCGTGAG	0.24 ± 0.042
ATAACCAA	-0.112 ± 0.038
ACTCACAG	0.314 ± 0.043
GGTGAAAC	0.0805 ± 0.054
GCACAGGA	-0.162 ± 0.05
ATGTGATA	0.298 ± 0.048
CGTGTCAG	0.31284 ± 0.00018

Sequence	PBM E-score of 8-mer
CACAACAG	0.161 ± 0.033
AGCACCTG	0.415 ± 0.0079
CTCGTCAC	0.3943 ± 0.0029
ACACCCGG	0.3462 ± 0.00071
CTTCACAA	0.225 ± 0.058
CTGTCACA	0.4 ± 0.0052
CTTTGGCA	0.288 ± 0.017
GAAATTAA	-0.113 ± 0.044
GCTAACAC	0.43 ± 0.0048
AGAACACT	0.133 ± 0.04
TCTGTGAA	0.253 ± 0.0052
AATCGCGA	0.3771 ± 0.0028
AGACCTCA	0.0571 ± 0.053
ACATTACC	-0.144 ± 0.023
GGGGGTCA	-0.0111 ± 0.17
ACCTCACA	0.423 ± 0.0099
CTGTAGCA	-0.0144 ± 0.079
CCGTGTGA	0.335 ± 0.015
GTCGCACA	0.353 ± 0.025
CTGGGACA	-0.223 ± 0.073
CAACTGTG	0.231 ± 0.015
CGTGCTCC	-0.172 ± 0.017
GGTGTGGA	0.432 ± 0.015
AATCGCAG	0.0445 ± 0.062
GACACTTA	0.3962 ± 0.0036

Sequence	PBM E-score of 8-mer
AGCAACAT	-0.000465 ± 0.079
GGGGGGCA	-0.327 ± 0.0093
GGCTTAAA	-0.302 ± 0.016
CTGTTAAC	0.281 ± 0.055
ACCACCAC	0.0224 ± 0.049
AATGGACA	0.0325 ± 0.009
CTGACCTA	-0.194 ± 0.079
AACTGATG	0.0361 ± 0.047
CGTGTAGA	0.0938 ± 0.0091
CGGCGTTA	0.189 ± 0.00085
ATGCGAAC	0.13 ± 0.018
GCGGCAGC	0.0309 ± 0.0077
AAGCCAAT	-0.162 ± 0.051
CTATACCA	-0.205 ± 0.013
ATTAGCGG	0.121 ± 0.025
CAGTTTAA	-0.0321 ± 0.037
ACCTATTG	0.129 ± 0.034
AACCTCCA	-0.158 ± 0.028
GAACACTC	0.0811 ± 0.024
TATTCACA	0.411 ± 0.029
AGTGTCGC	0.415 ± 0.019
AAGTGTAT	0.019 ± 0.037
ATGAGGTA	-0.093 ± 0.027
CCGCGAAA	0.305 ± 0.027
GGCGATAA	0.276 ± 0.048

Sequence	PBM E-score of 8-mer
CTGTCACC	0.428 ± 0.013
TACTTAAA	-0.246 ± 0.057
GGTGTTAC	0.4752 ± 0.00012
AGATGTGC	0.163 ± 0.018
GATCGCAA	0.244 ± 0.013
GATGGCGA	0.1142 ± 0.00067
AAATGTGC	0.206 ± 0.049
CAGTGTGA	0.3958 ± 0.0034
AATGCGAT	0.024 ± 0.0098
AGACACCG	0.185 ± 0.012
GTCCAGGA	-0.195 ± 0.049
ATACTTCC	0.0697 ± 0.018
ATGAATCA	-0.129 ± 0.0053
CGTGACAC	0.398 ± 0.02
AGCGTTAA	0.265 ± 0.06
AGGGCAAG	-0.2 ± 0.018
CGAGTGTC	0.294 ± 0.018
CACTATAC	0.132 ± 0.073
ATTCTCAC	0.435 ± 0.017
CCGCACCA	0.187 ± 0.0087
GGCGAATA	0.0105 ± 0.026
ATGCGTCA	0.161 ± 0.013
CGATTGCC	-0.0231 ± 0.013
CTGTCATC	0.141 ± 0.036
GAAGGTAC	-0.214 ± 0.046

Sequence	PBM E-score of 8-mer
ATTATCCG	-0.0296 ± 0.042
AGGACCAC	-0.253 ± 0.12
AACTTCAC	0.0623 ± 0.061
AACCTTAA	-0.209 ± 0.044
CCACCCCC	0.00912 ± 0.024
AGACGCTG	-0.078 ± 0.052
AACCTCTA	-0.151 ± 0.025
AACCGCAT	-0.147 ± 0.042
AGTGTTAA	0.433 ± 0.017
AATCTCTC	-0.0609 ± 0.011
GCGCAGGA	-0.0924 ± 0.067
ATGAGAAA	-0.182 ± 0.17
AGATCGTA	0.0776 ± 0.06
CGCTATAA	0.164 ± 0.045
TAGCACCA	0.403 ± 0.015
ATAGGCAC	-0.0213 ± 0.017
CGTGTGCA	0.0443 ± 0.011
AGTTGCGC	0.0703 ± 0.035
CTAGGTGA	0.398 ± 0.014
ACTTGCGA	0.386 ± 0.006
GTCGTTCA	0.19 ± 0.052
GAGTGTCA	0.436 ± 0.0041
AAGAAGTC	0.0125 ± 0.0032
GAGACACA	0.053 ± 0.046
ACAGCTCA	0.237 ± 0.0098

Sequence	PBM E-score of 8-mer
CGCCCTAC	-0.103 ± 0.061
ATTTGGTC	-0.154 ± 0.024
CCTTCGCG	0.2566 ± 0.0012
TAGTGCGA	0.4056 ± 0.0024
ACCTACTG	0.0087 ± 0.021
GGTTGACA	0.3518 ± 0.0019
ATCACACA	0.418 ± 0.01
CACCTGTC	0.4274 ± 0.0023
GATCACAA	0.163 ± 0.045
GCGCTAAA	0.394 ± 0.012
TAGCTCAA	-0.184 ± 0.04
AACCTCAC	0.219 ± 0.015
AACACTCC	0.288 ± 0.029
AACCTCTG	-0.151 ± 0.032
TCCTAGAA	-0.0822 ± 0.13
AAACGGCA	0.0707 ± 0.068
ACTTAAGA	-0.0828 ± 0.02
CCTCGGTC	0.0608 ± 0.12
ACCTCAAC	-0.0545 ± 0.07
TACCATAA	-0.0564 ± 0.0014
AAAAGTGC	0.2475 ± 0.00082
AAGTGAGA	0.429 ± 0.0088
GCGCGACA	0.36 ± 0.023
TCTGGAAA	-0.131 ± 0.019
CTCGCGAA	0.368 ± 0.0047

Sequence	PBM E-score of 8-mer
GCCAAGCA	-0.0191 ± 0.018
TCCATCGA	-0.121 ± 0.022
CCTTGTAA	-0.0975 ± 0.037
CCCCCAGA	-0.116 ± 0.043
AAGAGCGC	-0.188 ± 0.004
CTTATCAC	0.331 ± 0.023
AAACACCC	0.227 ± 0.027
GGGGTGAC	0.3431 ± 0.0017
AAACCTGT	0.0415 ± 0.013
ACACTACG	0.283 ± 0.0065
AAGTGACG	0.4043 ± 0.003
CGTGTGGA	0.284 ± 0.0037
CGTACTTA	-0.115 ± 0.042
AGCGAACA	0.0494 ± 0.02
ATCTGTGA	0.282 ± 0.0073
AGGCACCA	-0.171 ± 0.024
TCGCGAAA	0.409 ± 0.025
GCACCTCA	0.35 ± 0.037
GTGTTAAC	0.438 ± 0.017
CCGACACG	0.261 ± 0.013
AGTTGTGG	0.122 ± 0.039
CCTTCGGA	-0.0659 ± 0.042
